Source: PubChem BioAssay AID624300 (Southern Research Specialized Biocontainment Screening …, 2012)
Hit rate of the full screen: of about 2,400 compounds, about 360 (15%) were called active.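 How the source made its calls: active means viability falls under 70% at one or more tested concentrations, taken as toxicity; inactive means viability stays over 70% at every dose.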 These entries were drawn from the full list. Measured potencies and affinities stand elsewhere.

experiment: HeLa cell cytotoxicity, dose response, cytotoxicity control for MgcRacGAP inhibitor project (AID 624300); conditions: CellTiter-Glo luminescence, 24 h; series mostly up to 100 µM; viability: at the top concentration;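 further: 100% = median of untreated control wells on the same plate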

| SMILES | viability |
| --- | --- |
| COc1cc(/C=N/N=C(\N)c2nonc2N)ccc1O | 91.8% (inactive) |
| CNc1nnc(-c2ccc(N(C)C)cc2)s1 | 106% (inactive) |
| CCN(CC)c1ccc(N=Cc2c(C)[nH]c3ccccc23)cc1 | 87.1% (inactive) |
| COCCNCC(=O)Nc1ccc(C)c(S(=O)(=O)N2CCCCC2)c1 | 101% (inactive) |
| CCN(CC)c1ccc(/C=N\NC(N)=O)cc1 | 90.5% (inactive) |
| COc1cc(/C=N/NC(=O)c2ccoc2C)ccc1O | 84.7% (inactive) |
| COc1cc(OC)c(Cl)cc1N | 103% (inactive) |
| CCc1cc(/C(Cc2ccccn2)=N\O)c(O)cc1O | 89.5% (inactive) |
| CCc1cc(/C(Cc2csc(C)n2)=N/O)c(O)cc1O | 95.9% (inactive) |
| COc1ccc(C)cc1NCc1cccc(OC)c1OC | 99.1% (inactive) |
| Cn1cccc1/C=N/N1CCN(c2ccccn2)CC1 | 99.6% (inactive) |
| Cc1ccc(C(C)C)c(OCCCCN2CCNCC2)c1 | 89.7% (inactive) |
| Cc1ccc(C(C)(C)C)cc1S(=O)(=O)N1CCC(C(=O)N2CCN(c3ccc(O)cc3)CC2)CC1 | 82.4% (inactive) |
| N#C/C(=C/c1ccc(N2CCCCCC2)o1)c1ccc(Cl)cc1 | 81.8% (inactive) |
| Cc1ccc(/C(C#N)=C\c2ccc(N3CCOCC3)o2)cc1 | 95.3% (inactive) |
| Nc1sc(-c2ccccc2)c(Cc2ccccc2)c1C(=O)O | 87.5% (inactive) |
| COc1ccc2c(c1)c(C(=O)N/N=C/c1ccc(O)c(O)c1)c(C)n2C | 94.3% (inactive) |
| COc1cccc(OCC(O)CN2CCN(C)CC2)c1 (configuration not stated) | 102% (inactive) |
| CCN1CCN(CC(O)COC(c2ccccc2)c2ccccc2C)CC1 (configuration not stated) | 104% (inactive) |
| O=[N+]([O-])c1cccc(CN2CCN(Cc3ccco3)CC2)c1 | 101% (inactive) |
| O=[N+]([O-])c1ccc(Sc2cccc3cccnc23)c([N+](=O)[O-])c1 | 101% (inactive) |
| CCc1cc(-c2[nH]ncc2-c2nc3ccccc3n2C)c(O)cc1O | 91% (inactive) |
| CCOc1cc(/C=N/Nc2nc(=O)[nH]nc2C)ccc1O | 91.2% (inactive) |
| COc1cc(/C=N/Nc2ccc(C(F)(F)F)cn2)ccc1O | 89.1% (inactive) |

| SMILES | viability |
| --- | --- |
| COc1ccc(CN2CCN(C(=O)CC(C)C)CC2)cc1OC | 102% (inactive) |
| Cc1nnc2ccc(Oc3ccc(-c4ccccc4)cc3)nn12 | 95.5% (inactive) |
| Nc1cc2c(cc1N)-c1ccccc1C2 | 94.9% (inactive) |
| CC(=O)c1ccc2c(c1)Nc1ccccc1S2 | 94.2% (inactive) |
| CCOC(=O)Nc1ccc2c(c1)Nc1ccccc1S2 | 96.4% (inactive) |
| O=C(Sc1n[nH]c(=O)[nH]c1=O)c1ccccc1 | 101% (inactive) |
| CCN(CC)c1ccc(/C=N/N2CCN(Cc3ccccc3)CC2)cc1 | 90.3% (inactive) |
| O=C(Nc1ccc(N2CCCCCC2)cc1)c1ccc[nH]1 | 89.3% (inactive) |
| CC(C)(C)N1C(=O)c2ccc(C(=O)Nc3ccc(O)cc3)cc2C1=O | 99.5% (inactive) |
| Oc1ccc(/C=C/c2ccc3ccccc3n2)cc1 | 87.7% (inactive) |
| O=C(O)c1ccc2nc(-c3ccco3)c(-c3ccco3)nc2c1 | 95% (inactive) |
| CCOc1cc(/C=C2\SC(N)=NC2=O)ccc1O | 95.2% (inactive) |
| COc1cc(/C=C2\SC(N3CCC(C)CC3)=NC2=O)ccc1O | 106% (inactive) |
| COc1cc(C=C2NC(=O)NC2=O)ccc1O | 108% (inactive) |
| COc1cc(/C=C2\SC(=S)N(NC(=O)c3ccncc3)C2=O)ccc1O | 90.9% (inactive) |
| COc1cc(/C=C2/SC(=S)N(c3c(C)n(C)n(-c4ccccc4)c3=O)C2=O)ccc1O | 90.8% (inactive) |
| CCOC(=O)C1CCCN(C2=NC(=O)/C(=C/c3ccc(O)c(OC)c3)S2)C1 (configuration not stated) | 91.8% (inactive) |
| COc1cc(/C=C2\SC(=Nc3c(C)n(C)n(-c4ccccc4)c3=O)NC2=O)ccc1O | 97.3% (inactive) |
| O=C1/C(=C\c2ccc(O)c(O)c2)N=C2CCCCCN12 | 98.1% (inactive) |
| COc1cc(/C=N/NC(=O)c2cccc(N3CCCC3=O)c2)ccc1O | 97.9% (inactive) |
| COc1ccc2cc(C(=O)Nc3ccc(O)cc3)sc(=O)c2c1OC | 99.2% (inactive) |
| CC(C)(C)NC(=S)Nc1ccc(Nc2ccccc2)cc1 | 100% (inactive) |
| Oc1ccc(Cl)cc1C=Nc1ccc2c3c(cccc13)CC2 | 99.6% (inactive) |
| CC(=O)N1CCN(c2ccc(NCc3ccc4c(c3)OCO4)cc2)CC1 | 95.3% (inactive) |

| SMILES | viability |
| --- | --- |
| O=C(Nc1ccc(O)cc1)c1ccc2c(c1)C(=O)N(Cc1ccccc1)C2=O | 98% (inactive) |
| Nc1c(/C=C2/C=CC(=O)C(O)=C2)c(=O)nc2sc(CC(=O)N3CCOCC3)nn12 | 97.2% (inactive) |
| Cc1ccc(-c2csc3n[nH]c(=S)n23)cc1 | 94% (inactive) |
| COc1cc(/C=C/C(=O)OCC(=O)Nc2cc(S(=O)(=O)N3CCCCC3)ccc2C)ccc1O | 91.2% (inactive) |
| COc1cc(/C=C2\SC(N)=NC2=O)cc(Cl)c1O | 89% (inactive) |
| COc1cc(/C=c2\sc3n(c2=O)CCCN=3)ccc1O | 92.2% (inactive) |
| COc1cc(/C=C2\SC(=S)N(NC(=O)c3cccc(O)c3)C2=O)ccc1O | 106% (inactive) |
| COc1cc(/C=C2\SC(c3ccc(C)cc3)=NC2=O)cc(OC)c1O | 89% (inactive) |
| COc1cc(C=C2CN(C)C(=O)C2=O)ccc1O | 90.1% (inactive) |
| COc1cc(/C=C2\SC(=S)N(NC(=O)c3ccc(O)cc3)C2=O)ccc1O | 95.7% (inactive) |
| CNc1nc2c3ccccc3n(C(C)=O)c2s1 | 97.2% (inactive) |
| COc1ccc(C2NC(=O)C(C#N)=C(S)N2c2ccccc2)cc1OC (configuration not stated) | 91.9% (inactive) |
| CCOCCCNc1nc(=S)[nH]c2cc(OC)c(OC)cc12 | 94.4% (inactive) |
| COc1ccc(CN(C)CCc2ccccn2)c(OC)c1OC | 105% (inactive) |
| CN(C)c1ncnc2c1NC1=C(S2)C(=NCCCC(=O)O)CC(C)(C)C1 | 95.6% (inactive) |
| O=C(N/N=C/c1ccc(O)cc1)c1csc2ccccc12 | 93.1% (inactive) |
| COc1cc(/C=N/NC(=O)CCc2n[nH]c(=O)[nH]c2=O)ccc1O | 104% (inactive) |
| CN1CCN(CCOCCOc2ccc(Br)cc2Cl)CC1 | 97% (inactive) |
| Clc1cc(Br)ccc1OCCOCCN1CCCC1 | 95.9% (inactive) |
| CCCCn1c(=S)[nH]c2c(=O)n(C)c(=O)n(C)c21 | 101% (inactive) |
| O=[N+]([O-])/C(C=Nc1ccccc1O)=C\Nc1ccccc1O | 99.3% (inactive) |
| CN(Cc1ccccc1)C(=O)C1CCCN(Cc2ccc(Cl)cc2)C1 (configuration not stated) | 90.4% (inactive) |
| COc1cc(/C=N/NC(=O)c2ccccc2NS(=O)(=O)c2cccs2)ccc1O | 101% (inactive) |
| COC(=O)C1=C(C)N(Cc2ccco2)C(=O)C1 | 99.1% (inactive) |

| SMILES | viability |
| --- | --- |
| CCOc1cc(/C=C2\C(=O)N(Cc3ccco3)C(C)=C2C(=O)OC)ccc1O | 88.9% (inactive) |
| Oc1ccc(Br)cc1C=Nc1ccc2c3c(cccc13)CC2 | 99.1% (inactive) |
| C#CCOCCOCCOCCNc1nc(N2CCN(C(=O)C([C@@H](C)O)n3cc([C@@H](N)CCCCN)nn3)CC2)nc(N2CCN(C(=O)[C@H](CCCN=C(N)N)n3cc(C(N)[C@@H](C)CC)nn3)CC2)n1 (some centres not stated) | 102% (inactive) |
| CCC(CC)N1CCN(C(=O)c2cccc(Cl)c2)CC1 | 100% (inactive) |
| COc1cc(/C(C)=N/N2CCN(c3ccccc3OC)CC2)ccc1O | 98.8% (inactive) |
| CN(C)C(=S)N=c1ssc(=S)n1Cc1cccnc1 | 117% (inactive) |
| COc1cc(/C=N/n2c(-c3cc(C)[nH]n3)n[nH]c2=S)cc(OC)c1OC | 95.3% (inactive) |
| O=c1oc(-c2ccc(O)c(O)c2)cc2cccc(O)c12 | 75.5% (inactive) |
| COc1c(-c2ccc(O)c(O)c2)oc2cc(O)cc(O)c2c1=O | 93.9% (inactive) |
| CCOC(=O)c1[nH]c2ccccc2c1NC(=S)Nc1cc(C)ccc1C | 101% (inactive) |
| O=C(CN1CCN(c2ccc(O)cc2)CC1)Nc1ccccc1C(=O)NCCc1ccccc1 | 103% (inactive) |
| S=c1[nH]nc(-c2ccco2)n1/N=C/c1ccc(Cl)cc1 | 90.3% (inactive) |
| COc1cc2c(cc1OC)C1(CCCC1)C(N)=C2C#N | 96.8% (inactive) |
| Oc1cc(O)cc(-c2cc3ccc(O)cc3o2)c1 | 109% (inactive) |
| COc1ccc(NC2CCCN(C(=O)C3=NNC(=O)CC3)C2)cc1 (configuration not stated) | 100% (inactive) |
| N#Cc1ccccc1OCCCN1CCC(Cc2ccccc2)CC1 | 83.8% (inactive) |
| Cc1nnc(N=c2ssnc2Cl)o1 | 97.2% (inactive) |
| COc1cc(C(C)=NNC(=O)c2ccncc2)ccc1O | 95% (inactive) |
| CCCn1c(=O)c2ccccc2n2c(SCCNCCO)nnc12 | 98.8% (inactive) |
| Cc1ccc(NCc2ccccc2O)cc1C | 90.7% (inactive) |
| O=C1OCC/C1=C\c1ccc(O)cc1 | 100% (inactive) |
| COc1cc(/C=N/NC(=O)/C(=C/c2ccccc2)CCO)ccc1O | 96.7% (inactive) |
| CCN(CC)CCOC(=O)c1ccc(N/C=C(/C#N)c2nc(-c3ccc4c(c3)OCO4)cs2)cc1 | 97% (inactive) |
| COc1ccc(-c2cc(C(=O)Nc3ccc(O)cc3)c3ccccc3n2)cc1OC | 85.8% (inactive) |

| SMILES | viability |
| --- | --- |
| Cc1cc(NC(=O)c2sc3ccccc3c2O)no1 | 97.1% (inactive) |
| COc1cccc(C(=O)N2CCN(C3CCN(Cc4ccccc4)CC3)CC2)c1OC | 102% (inactive) |
| CCN(CC)c1ccc(NC(=O)CN2CCN(c3ccccn3)CC2)cc1 | 102% (inactive) |
| O=C(/C(=C/c1cccnc1)n1ccnc1)c1ccc(Cl)cc1Cl | 81.6% (inactive) |
| COc1cc(/C=N/NC(=S)NCCN2CCOCC2)ccc1O | 94.8% (inactive) |
| CCOc1cc(/C=N/NC(=O)C2CCCC2)ccc1O | 102% (inactive) |
| COc1cc(/C=N/NC(=O)CC(=O)NC2CCCCC2)ccc1O | 98.5% (inactive) |
| CCOc1cc(/C=N/NC(=O)c2cc(C3CC3)[nH]n2)ccc1O | 112% (inactive) |
| O=C(N/N=C/c1ccc(O)cc1)NC12CC3CC(CC(C3)C1)C2 | 100% (inactive) |
| COc1cc(/C=N\NC(=O)C2CC3C=CC2C3)ccc1O (configuration not stated) | 96.2% (inactive) |
| CCOc1cc(/C=N/NC(=O)C(OC)c2ccccc2)ccc1O (configuration not stated) | 101% (inactive) |
| CCOc1cc(C=NNC(=O)CCCC(=O)NN=Cc2ccc(O)c(OCC)c2)ccc1O | 104% (inactive) |
| CSc1nc(O)c(/C=C2\C=Nc3ccccc32)[nH]1 | 90.4% (inactive) |
| COc1ccc(NC2CCCN(C(=O)c3ccc(C)c(N4CCNC4=O)c3)C2)cc1 (configuration not stated) | 98.6% (inactive) |
| CCOCCCNCC(=O)NCC1CCCCC1 | 102% (inactive) |
| COc1cc(NC(=O)COC(=O)/C=C/c2ccc(O)c(OC)c2)cc(OC)c1 | 92.4% (inactive) |
| Nc1ccc(N2CCN(c3ccccc3)CC2)c(F)c1 | 101% (inactive) |
| O=C1CSC(=S)N1Nc1ccccc1 | 100% (inactive) |
| Nc1ccc(N=Nc2ccc(O)cc2)c(N)n1 | 81.5% (inactive) |
| Cc1ccc(N2C(S)=C(C#N)C(=O)NC23CCCCC3)cc1 | 96.6% (inactive) |
| Cc1cccc(-n2c(=O)c3ccccc3n3c(=S)[nH]nc23)c1C | 104% (inactive) |
